ELG1 repair inh: qHTS screen for small molecules that inhibit ELG1-dependent DNA repair in human embryonic kidney (HEK293T) cells expressing luciferase-tagged ELG1. AID 504467, 2011. actives 2.3% (n = 330,000). HEK293T ELG1-luciferase reporter, luminescence, 16 h; DNA damage induced by 5-fluorouridine. Potency, µM (top dose mostly 46.1 µM), inactives show at the highest dose activity change, negative = inhibition, most hits filed as inhibitors; also: nearly all actives have a fitted effect of over 55% in size
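Luminescence from the luciferase reporter, measured 30 min after ONE-Glo reagent at room temperature, was the read-out. Beforehand, 2,000 cells per well were exposed for 16 hr at 37 °C to 5-fluorouridine together with compound or vehicle.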
VP16 counter: VP16 counterscreen qHTS for inhibitors of ROR gamma transcriptional activity; Drosophila S2 Gal4-VP16 UAS-luciferase, luminescence, 20 h; Potency, µM (highest dose often 53.6 µM), without a hit: at the top dose activity, negative = inhibition, most hits filed as inhibitors; actives 3.5% (n = 310,000); AID 2546, 2010;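 also: Gal4-VP16 expression switched on by copper sulfate through the metallothionein promoter; nearly all actives have a fitted effect of over 50% in size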
ALOX12 inh: Primary qHTS assay for inhibitors of human arachidonate 12S-lipoxygenase (ALOX12): Round 2; Polyunsaturated fatty acid lipoxygenase ALOX12 (Homo sapiens), P18054; purified 12hLO, xylenol orange hydroperoxide absorbance; Potency, µM (series often up to 108 µM), without a hit: at the top dose activity change, negative = inhibition, actives largely listed as inhibitors; actives 1.1% (n = 580,000); AID 1671190, 2021
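Purified human 12hLO (150 nM final) in 25 mM Hepes, 0.01% Triton X-100, pH 7.0 was preincubated 15 min at room temperature with compound. Then 40 uM arachidonic acid was added, 30 min. Hydroperoxide was read by Fe-XO absorbance ratio 573/405 nm.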
DT40 TDP1 no CPT: qHTS for Inhibitors of human tyrosyl-DNA phosphodiesterase 1 (TDP1): qHTS in cells in absence of CPT; DT40 Tdp1-/- hTDP1 cells, no CPT, ATP luminescence, 48 h; Potency, µM (titrated, usually from 46.2 µM), without a hit: top-dose activity change, negative = growth inhibition, most hits filed as inhibitors; actives 15% (n = 420,000); AID 686978, 2013; also: nearly all actives have a fitted effect of over 55% in size
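Readout: luminescence from CellTiter-Glo after 30 min in the dark at RT. Cells: DT40 Tdp1-/- with stable hTDP1, 400/well. Exposure: compounds alone, ≥48 hr, 37 °C.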
RORgamma inh: qHTS for inhibitors of ROR gamma transcriptional activity. Drosophila S2 Gal4-RORgamma UAS-luciferase reporter, 20 h. Potency, µM (series often up to 53.6 µM), without a hit: at the highest dose activity change, negative = inhibition, most hits filed as inhibitors. Nuclear receptor ROR-gamma (Mus musculus), P51450. AID 2551, 2010. actives 5.4% (n = 310,000); also: nearly all actives have a fitted effect of over 60% in size
Target sequence (P51450 whole entry, looked up, the tested form may be a part): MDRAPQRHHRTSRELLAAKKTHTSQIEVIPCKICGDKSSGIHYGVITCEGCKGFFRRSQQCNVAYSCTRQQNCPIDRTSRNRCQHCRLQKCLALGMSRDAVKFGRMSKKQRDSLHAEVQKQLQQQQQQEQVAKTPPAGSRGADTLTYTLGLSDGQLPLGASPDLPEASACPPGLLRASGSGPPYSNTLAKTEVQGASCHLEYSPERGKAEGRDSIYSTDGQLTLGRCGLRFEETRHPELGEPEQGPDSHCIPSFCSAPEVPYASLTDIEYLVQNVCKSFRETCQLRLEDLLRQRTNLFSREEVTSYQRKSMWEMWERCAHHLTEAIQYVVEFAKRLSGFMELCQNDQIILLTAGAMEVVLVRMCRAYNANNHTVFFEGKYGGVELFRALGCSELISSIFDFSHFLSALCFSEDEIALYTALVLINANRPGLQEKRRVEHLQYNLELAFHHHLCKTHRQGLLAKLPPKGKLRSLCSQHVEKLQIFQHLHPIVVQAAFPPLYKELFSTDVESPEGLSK
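Using a luciferase readout, inhibitors were identified by reduced reporter activity in Drosophila cells coexpressing a copper-inducible Gal4–ROR gamma fusion and UAS-driven Photinus luciferase, incubated 20 hr after 700 uM copper sulfate.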
DT40 TDP1 CPT: qHTS for Inhibitors of human tyrosyl-DNA phosphodiesterase 1 (TDP1): qHTS in cells in presence of CPT; chicken DT40 Tdp1-/-;hTDP1 cells + 20 nM CPT, ATP luminescence, 48 h; Potency, µM (top dose mostly 46.2 µM), inactives show top-dose activity change, negative = growth inhibition, actives largely listed as inhibitors; actives 12% (n = 420,000); also: nearly all actives have a fitted effect of over 55% in size
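Chicken DT40 Tdp1-/- cells stably complemented with human TDP1 were seeded at 400 cells/well in medium containing 20 nM camptothecin, exposed to pin-transferred compounds, and grown at 37 °C for at least 48 hr. Viability was read as ATP luminescence.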
Starred values were filed as active, the others as inactive; u = inconclusive; x = no result shown; [ ] = remark or other dose. An excerpt weighted towards active compounds, which were near 15% of everything screened. Calls follow the shape of the dose curve; as a rule, active = well fitted curve in the direction sought with a large enough effect; inconclusive = small, poorly fitted or top-dose-only effect, or another doubt; inactive = no such curve, though single readings can be large; an effect the other way counts as inactive or inconclusive. % is scaled to controls: 0 for no effect and ±100 for the full control effect; potency is read from the fitted curve at half-maximal effect.

SMILES | ELG1 repair inh | VP16 counter | ALOX12 inh | DT40 TDP1 no CPT | RORgamma inh | DT40 TDP1 CPT
C=CCn1c(SCC(=O)NC2CCCC2)nc2scc(-c3ccco3)c2c1=O | u | 1% | 45µM* | u | 6% | u
COc1ccccc1CCn1cnc(-c2ccc(Br)cc2)c1C(C)C | x | x | u | 18µM* | x | 15µM*
CN(CCc1cnn(C)c1)C(=O)c1coc(COc2cccc(C(F)(F)F)c2)n1 | x | x | 44% | x | x | x
COc1ccc(NC(=O)c2nnn(-c3cc(Cl)ccc3OC)c2C)cc1 | x | x | -28% | x | x | x
Cc1nc2cc(Nc3nnc(-c4ccccc4)c4ccccc34)ccc2n1C | u | 6.3µM* | -40% | u | 7.1µM* | u
CC(=O)N(Cc1cccnc1)c1nc2c(F)cc(F)cc2s1 | x | x | -20% | u | x | u
COc1ccc(S(=O)(=O)c2cn(Cc3ccccc3)c3ccc(OC)cc3c2=O)cc1 | x | x | -25% | 26µM* | x | 12µM*
CCN(CC(=O)Nc1cccc(OC)c1)C(=O)c1cccc(S(=O)(=O)N2CCc3ccccc32)c1 | -11% | x | u | 16µM* | x | 23µM*
O=C(NCc1cccnc1)c1ccc(Cl)c(Cl)c1 | 2% | 15% | 0% | 14% | 13% | 23%
O=C(NCc1ccccc1)C1C(c2ccc3c(c2)OCO3)=Nc2ccccc2N1C(=O)c1ccco1 (configuration not stated) | x | x | -46% | u | x | u
Cc1cc(Nc2ccccc2)n(-c2nc3ccccc3[nH]2)n1 | -26% | 3.5µM* | -4% | u | 1.6µM* | u
CSc1nccc(-c2sc(SC)c(C#N)c2-c2ccccc2)n1 | 4% | 2% | u | u | 2% | -6%
C=C1[C@@H](O)CN(Cc2ccc(OC)cc2)S1(=O)=O | x | x | x | 18µM* | x | u
CCN(C)S(=O)(=O)c1cc2c(cc1Cl)Oc1cc(C)ccc1NC2=O | x | x | 0% | x | x | x
N#Cc1cccc(N=c2ssnc2Cl)c1 | u | u | u | 6.5µM* | u | 3.3µM*
N/C(=N\NC(=O)Nc1ccccc1)c1ccccn1 | u | 0% | 0% | 1% | -9% | 5%
CCOc1ccccc1C1NC(=O)N(CC(=O)NC2CCCCC2)C2=C1C(=O)OC2 (configuration not stated) | x | x | 17% | x | x | x
Cc1cc(Cl)ccc1OCC(=O)NC1CCCC1 | 16% | 17% | 2%[57.4 µM] | 13µM* | 24% | 12µM*
CC(=O)OC(c1nc2ccccc2c(=O)n1C1CC2(OC1=O)c1ccccc1N1C(=O)C(C)(C)N(O)C12)C(C)C (configuration not stated) | u | 0% | u | 21µM* | 15% | 16µM*
O=C(O)c1ccccc1C(=O)N1CCN(c2ncccn2)CC1 | 10% | 5% | 0% | -13% | 12% | -12%
COc1ccc(CCNC(=O)c2ccc3c(c2)c(C)c(C)n3Cc2ccc(F)cc2)c(OC)c1OC | x | x | -23% | 23µM* | x | 18µM*
Cc1ccccc1C(=O)Nc1sc2c(c1C(=O)N1CCC(C)CC1)CCC(C)C2 (configuration not stated) | x | x | -16% | 21µM* | x | 15µM*
COc1cccc(CN2CCCC(c3nc(C)ncc3-c3ccc(F)cc3)C2)c1OC (configuration not stated) | x | x | 15% | 21µM* | x | u
C(#CC1CCCCC1)c1ccc2c(c1)COc1c3ccccc3nn1-2 | u | -9% | -11% | -9% | 24% | -15%
Cc1c(NC(=O)CN(c2cc(Cl)ccc2Cl)S(C)(=O)=O)c(=O)n(-c2ccccc2)n1C | x | x | -6% | x | x | x
SMILES | ELG1 repair inh | VP16 counter | ALOX12 inh | DT40 TDP1 no CPT | RORgamma inh | DT40 TDP1 CPT
C/C(=N\NC(=O)CO/N=C(\C)c1cccs1)c1ccc(N)cc1 | 4% | 0% | 24% | -3% | 4% | -4%
COc1cc(OC)cc(C(=O)NNC(=O)C(=O)Nc2cc(OC)c(Cl)cc2OC)c1 | -16% | -2% | -26% | -20% | 7.9µM* | u
COc1ccc(S(=O)(=O)Cc2ccc(C(=O)N3CCN(c4cccc(C)c4)C(C)C3)o2)cc1 (configuration not stated) | 13µM* | 11% | -1% | 5.2µM* | 1% | 5.2µM*
CC(/C=C/c1ccc2c(c1)OCO2)=N/NC(=O)c1cccnc1 | 16% | 6.3µM* | 1% | u | 3.5µM* | -30%
COC(=O)c1sc(NC(=O)COc2cc(C)cc(C)c2)nc1C | x | x | -17% | x | x | x
CCOC(=O)c1[nH]c(C)c(C(=O)OCC(=O)NCc2ccc(Cl)cc2)c1C | 15% | x | 223% | -17% | x | -15%
CC(NC(=O)c1cccc2c1CCN2C(=O)Nc1ccc(F)cc1)c1ccccn1 (configuration not stated) | x | x | 68% | x | x | x
Cn1c(=O)c2c(ncn2CCC(=O)NCC2CCCCC2)n(C)c1=O | x | x | 7% | x | x | x
Cc1ccnc(Nc2nc(-c3ccc(O)cc3)cs2)c1 | u | 4µM* | u | -27% | 3.2µM* | 1%
COc1ccc(CC(=O)NNc2ncnc3c2cnn3-c2ccc(C)cc2)cc1 | -9% | u | -1% | -28% | -38% | 2%
CCOC(=O)C1=CCN(S(=O)(=O)c2ccccc2F)C1c1ccccc1 (configuration not stated) | x | x | 5% | 16µM* | x | u
COc1ccc2[nH]c3c(c2c1)CCN1C(=O)C(CC(=O)NCC24CC5CC(CC(C5)C2)C4)C[C@H](C(=O)N2CCOCC2)[C@@]31CCC1CCCC1 (some centres not stated) | -16% | x | u | u | x | u
CNc1oc(Cc2ccccc2)nc1S(=O)(=O)c1ccccc1 | 10% | 5% | x | 6.5µM* | -19% | 15µM*
Cc1ccc(C(=O)OCC(=O)c2cc(C)n(Cc3ccco3)c2C)s1 | x | x | -46% | x | x | x

Assay outcomes: PubChem, National Center for Advancing Translational Sciences (NCATS)
